The results in this text go back to PubChem BioAssay AID489025 (Southern Research Specialized Biocontainment Screening …, 2010).

About 790 (34%) of roughly 2,300 compounds were called active. The rule behind the calls is not given here. The list shows a part of the results. Results with a measured potency or affinity are listed apart.

The assay is described as follows: THP-1 cell cytotoxicity, dose response, cytotoxicity control for non-replicating M. tuberculosis project (AID 489025). The settings on record: THP-1 cell viability; series mostly up to 40 µM.
With `COc1cccc(C(=O)C2CCCN(CC3=Cc4cc(OC)ccc4OC3)C2)c1` (configuration not stated), the result was inactive.

For `CCn1cc(C(=O)NC(C)C23CC4CC(CC(C4)C2)C3)cn1` (configuration not stated), the call was inactive.

With `O=C(c1ccc(Cl)cc1)c1nnc(-c2ccncc2)o1`, the outcome was inactive.

`O=C(CCc1ccccc1F)N1CCN(c2ccccc2)CC1`: the compound was classed as inactive.

For `Cc1ccc(S(=O)(=O)N2CCC(C(=O)OCc3ccccc3)CC2)cc1C`, the compound was classed as inactive.

For the compound `O=C(OCC(=O)N1CCN(c2ccccc2)CC1)c1ccc2ccccc2n1`, the result was inactive.

Turning to `O=C(OCC(=O)N1CCN(c2ccccc2)CC1)c1ccc(Cl)cc1[N+](=O)[O-]`, the compound was called inactive.

Turning to `CC(NC(=O)COc1ccccc1F)C1CC2CCC1C2` (configuration not stated), the outcome was inactive.

As to `O=C(NCCc1ccccc1)c1nc(-c2cccs2)no1`, the compound was classed as inactive.

Turning to `COc1ccc(NC(=O)COc2ccccc2)cc1Cl`, the compound was classed as inactive.

`CCOC(=O)Nc1cccc(OCC(=O)Nc2ccccc2OC)c1`: the compound was called inactive.

For `Cc1ccc(CNCc2cc(Cl)ccc2O)cc1`, the call was inactive.

Consider `CC(Cc1ccccc1Sc1ccccc1)N(C)C` (configuration not stated), for which the compound was classed as inactive.

With `CCOc1ccccc1NC(=O)COn1nnc2ccc(Cl)cc21`, the outcome was inactive.

`CCOc1cccc2cc(C(=O)Nc3nccs3)c(=O)oc12`: the compound was classed as inactive.

For the compound `OC(C#CCN1CCOCC1)c1cccs1` (configuration not stated), the call was inactive.

For the compound `Cc1[nH]nc2c1C(c1ccc(OC(=O)c3ccco3)cc1)C(C#N)=C(N)O2` (configuration not stated), the compound was called inactive.

Turning to `CCOC(=O)CN1NC2(CCCC(C)C2)NC1=S` (configuration not stated), the compound was called inactive.

Regarding `CCOC(=O)c1cc(-c2csc(COc3ccccc3Cl)n2)on1`, the result was inactive.

For `COCCOC(=O)c1c(C)oc2ccc(OC(=O)c3ccco3)cc12`, the compound was called inactive.

Consider `CC(=O)N1CCN(C(=O)CC2OC(=O)c3ccccc32)CC1` (configuration not stated), for which the compound was classed as inactive.

Take `COCCn1c(C)cc(C(=O)COC(=O)c2ccc(Br)o2)c1C`: the compound was called inactive.

On to `CCCN1C(=O)SC(CC(=O)Nc2ccccc2)C1=O` (configuration not stated), for which the compound was called inactive.

As to `Nc1nnc(Sc2ncccc2[N+](=O)[O-])s1`, the call was inactive.

Turning to `CNc1nnc(Sc2ncccc2[N+](=O)[O-])s1`, the outcome was inactive.

For `COc1ccc(OCCSc2nnc(Cc3cccc4ccccc34)n2N)cc1`, the compound was called inactive.

For `O=C(c1ccccc1)n1c(=O)c(F)cn(COCCBr)c1=O`, the call was inactive.

As for `CCOC(=O)C(Nc1ccc2ccccc2c1)C(=O)OCC`, the compound was called inactive.

For `Cc1nnc(NC(=O)c2ccc3ccccc3c2)o1`, the call was inactive.

Consider `O=C(Cn1cc([N+](=O)[O-])nc1[N+](=O)[O-])N1CCN(c2ccccc2)CC1`, for which the result was inactive.

As to `COc1cccc(NC(=O)c2cc3ccccc3oc2=O)c1`, the call was inactive.

Consider `O=c1oc2ccccc2c2c1nc(C(F)(F)F)n2-c1ccccc1`, for which the compound was called inactive.

Turning to `COC(=O)CN(C#N)c1nc(SC)nc(N(C)C)n1`, the compound was called inactive.

As for `Cc1ccc(N2NC(=O)/C(=C/C=C/c3ccco3)C2=O)cc1C`, the result was inactive.

In the case of `O=C(NC(=S)Nn1cnc2c(cnn2-c2ccccc2)c1=O)c1ccccc1`, the outcome was inactive.

In the case of `CCOC(=O)Cn1c2ccc(F)cc2c2nc(C)sc21`, the result was inactive.

Regarding `Cc1nnc(N/N=C/c2ccc(Br)cc2)n1N`, the outcome was inactive.

For the compound `Cc1ccccc1OCC(=O)OCC(=O)c1ccc[nH]1`, the call was inactive.

For the compound `CC1(CCc2ccc3c(c2)OCO3)NC(=O)c2ccccc2N1` (configuration not stated), the compound was called inactive.

On to `O=C(COc1ccc(Br)cc1)N/N=C1/SCC(=O)N1Cc1ccco1`, for which the outcome was inactive.

Take `CCc1nnc(N/N=C/c2c(F)cccc2Cl)n1N`: the outcome was inactive.

Take `Cc1ccsc1/C=N/NC(=O)c1ccncc1`: the call was inactive.

With `O=C(N/N=C1\CCCc2c1[nH]c1ccc(Cl)cc21)c1ccncc1`, the call was inactive.

For the compound `COc1ccc(C(C)=O)cc1COC(=O)c1ccc2ccccc2n1`, the outcome was inactive.

As for `c1nc2n(n1)C1=C(CCCC1)C1(CCCCC1)N2`, the result was inactive.

Regarding `CC1CCN(S(=O)(=O)c2cccc(C(=O)Oc3ccc([N+](=O)[O-])cc3)c2)CC1`, the call was inactive.

On to `CCOc1ccc(NC(=O)c2nnn(CC(=O)Nc3ccccc3OC)c2N)cc1`, for which the call was inactive.

`CCOC(=O)c1ccc(NC(=O)NS(=O)(=O)c2ccc(C)cc2)cc1`: the call was inactive.

With `Cc1ccc(NC(=O)CN(C)CC(=O)Nc2ccc(F)c(Cl)c2)cc1`, the compound was classed as inactive.

For the compound `CN(C)S(=O)(=O)c1ccc(C(=O)Oc2ccccc2)cc1`, the compound was called inactive.

Take `CC(C)C(=O)Nc1cccc(-c2nc3ccccc3c(=O)o2)c1`: the result was inactive.

On to `CCOC(=O)Cn1c(C)c(Br)c(=O)c2cccc(C)c21`, for which the outcome was inactive.

In the case of `CN(C)Cc1ccccc1Sc1ccc(Br)cc1`, the result was inactive.

`FC(F)(F)c1nc(SCc2ccc(Cl)cc2Cl)n[nH]1`: the outcome was inactive.

Regarding `O=[N+]([O-])c1ccc(CN2CCN(c3ccccc3Cl)CC2)o1`, the outcome was inactive.

In the case of `COC(=O)COc1ccc(S(=O)(=O)N2CCN(c3ccccc3F)CC2)cc1`, the result was inactive.

As for `O=C(CN1CCCCC1)Nc1nnc(-c2ccc([N+](=O)[O-])cc2)s1`, the compound was classed as inactive.

For the compound `Cc1ccccc1N1CCN(Cc2ccc([N+](=O)[O-])o2)CC1`, the call was inactive.

Consider `Cc1cc2cc(CNC(=O)C3CCCC3)ccc2n1C`, for which the outcome was inactive.

For `O=C(CN1CCN(c2ccccc2)CC1)Nc1nnc(-c2ccccc2)s1`, the compound was classed as inactive.

On to `Cc1ccc(CNC(=O)c2cnccn2)cc1`, for which the compound was called inactive.

Regarding `O=C(Oc1ccccc1)c1ccc(COC(=O)c2cnccn2)cc1`, the compound was classed as inactive.

Regarding `COc1ccccc1C1=Nn2c(nnc2C2CCCCC2)SC1`, the call was inactive.

For the compound `O=C(Nc1ccc(Cl)cn1)C1COc2ccccc2O1` (configuration not stated), the result was inactive.

As to `O=c1oc(-c2cccs2)nc2c1cnn2-c1ccccc1`, the outcome was inactive.

Take `Cc1ccccc1Cn1cc(NC(=O)c2noc(C(C)C)c2[N+](=O)[O-])cn1`: the result was inactive.

For the compound `COc1ccc(CN=C(C#N)C2=C(O)c3ccccc3C2=O)cc1`, the compound was classed as inactive.

On to `CC(C)CN1C(=O)CC(Sc2ccccc2C(=O)O)C1=O` (configuration not stated), for which the result was inactive.

Consider `CC(=O)c1c(C)n(C)c2ccc(OC(=O)c3ccco3)cc12`, for which the call was inactive.

Consider `Cc1ccc(NC(=O)CCSc2nnc(Cc3ccccc3)o2)cc1`, for which the outcome was inactive.

Consider `O=C(NCc1ccccc1CN1CCCC1)c1cc2ccccc2o1`, for which the compound was classed as inactive.

Turning to `Oc1ccc(Cl)cc1CNCc1ccc(F)cc1`, the compound was classed as inactive.

For the compound `Brc1ccc(-c2ccc(CNCc3ccccn3)o2)cc1`, the call was inactive.

Take `O=c1cc(C(F)(F)F)[nH]c2c(C(F)(F)F)cccc12`: the outcome was inactive.

Turning to `CN(C)CCN1C(=O)c2oc3ccccc3c(=O)c2C1c1cccc(Br)c1` (configuration not stated), the outcome was inactive.

As to `O=C(c1cc2ccccc2o1)N1CCN(Cc2ccccc2)CC1`, the outcome was inactive.

Turning to `O=C1CCC(=O)N1CNc1ccc(Oc2ccccc2)cc1`, the outcome was inactive.
